Test results taken from PubChem BioAssay AID720706 (Broad Institute, 2013).
In all, about 350,000 compounds went through this assay and about 5,500 (1.6%) were called active.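 Rule for the calls: active = significant combined selectivity score with lowered wild-type GFP, culture density cut under 30%, mutant RFP and density less affected; inactive = any of these conditions unmet.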 The entries come from a sample that favours actives as a whole.

Test: GFP drop in mixed WT/humanized-ribosome E. coli culture – GFP/RFP fluorescence, OD600, single point, bacterial rRNA inhibitor project, primary screen (AID 720706)
Details: E. coli WT GFP vs humanized-ribosome RFP mutants, 24 h; GFP signal change (wild-type ribosome): stronger effect = lower value, DMSO median 0, no signal -100; OD600 change: measured here: OD600 growth, DMSO median 0, no signal -100; RFP signal change: measured here: RFP humanized mutant strains, DMSO median 0, no signal -100, concentration not given here

SMILES | GFP signal change (wild-type ribosome) | OD600 change [%] | RFP signal change [%]
CCOC(=O)N1CCN(C(=O)c2ccccc2N(Cc2ccccc2)S(=O)(=O)c2ccc(OC)cc2)CC1 | -25.8% (active) | -20.1 | 0.913
Cc1cc(C(=O)COc2ccccc2Cl)c(C)n1C1CC1 | -19.2% (inactive) | -34.3 | 0.284
O=C(C[C@@H]1C[C@@H]2c3cc(NC(=O)c4ccc5c(c4)OCO5)ccc3O[C@@H]2[C@H](CO)O1)NCC1CC1 | -0.47% (inactive) | -2.45 | 1.83
COc1ccc(CCNC(=O)COC(=O)/C=C/c2cccs2)cc1OC | -13.7% (inactive) | -0.226 | 6.24
COC(=O)C1=C(C)N(Cc2cccc(C(F)(F)F)c2)C(=NCc2ccccc2)NC1c1ccc(Cl)cc1 (centres undefined) | -51.5% (inactive) | -79.1 | -15.9
CN(C)CCCNC(=O)C[C@H]1C=C[C@@H](NC(=O)Cc2cccnc2)[C@H](CO)O1 | -1.21% (inactive) | 6.35 | -1.98
O=C(c1ccccc1)N1CC(=O)N2[C@@H](CO)[C@H](c3ccc(C#CC4CC4)cc3)[C@@H]2C1 | 4.2% (inactive) | 0.601 | -2.44
O=S1(=O)CCOC[C@H](Cc2ccccc2)N1Cc1ccccc1Br | -13.5% (inactive) | -12.2 | -2.23
CCc1nc(N2CCN(C(C)=O)CC2)c2c3c(sc2n1)CCCC3 | -24.3% (inactive) | -27.4 | -2.91
NC(=O)c1ccccc1N(Cc1ccccc1)S(=O)(=O)c1ccccc1 | -4.05% (inactive) | -16.6 | -0.699
COc1ccc2nc(NC(=O)NC3CCCCC3)sc2c1 | -22.5% (active) | -17.5 | 7.27
C=CCNc1nc(Nc2ccc(Cl)cc2)nc(OC)n1 | -33.3% (inactive) | -34 | -2.27
O=C(Nc1nnc(SCc2c(Cl)cccc2Cl)s1)c1cccc([N+](=O)[O-])c1 | 1.43% (inactive) | -3.04 | -1.26
Cc1ccccc1NC(=O)CCOc1ccccc1 | 6.54% (inactive) | -4.25 | 2.04
CCOc1cc(/C=C2\SC(N3CCCCC3)=NC2=O)ccc1O | -19.3% (inactive) | -20.3 | 8.23
Cc1cccc(CN2CCN(C3CN(Cc4cn(Cc5ccccc5F)nn4)S(=O)(=O)C3)CC2)c1 (centres undefined) | 6% (inactive) | 11 | -3.05
CC(=O)N(C)C[C@@H]1Oc2cc(-c3cccnc3)ccc2S(=O)(=O)N([C@@H](C)CO)C[C@H]1C | 0.257% (inactive) | -3.4 | -4.17
CCOc1ccc(-c2cc(C(=O)N/N=C/c3ccc(O)cc3)c3ccccc3n2)cc1 | 12.1% (inactive) | 6.6 | 2.19
COc1ccc(CN(C)C[C@@H]2Oc3ccc(NS(=O)(=O)c4cn(C)cn4)cc3C(=O)N([C@@H](C)CO)C[C@@H]2C)cc1 | 2.98% (inactive) | 9.11 | -0.744
Cc1cc(-c2ccc(C)c(S(=O)(=O)NCCCN(Cc3ccccc3)C(C)C)c2)on1 | -6% (inactive) | -18.2 | 1.25
CN(O)C(=S)c1ccccc1 | -58% (inactive) | -75.2 | -15

SMILES | GFP signal change (wild-type ribosome) | OD600 change [%] | RFP signal change [%]
COCCNc1nc(-c2ccccc2)nc2c1oc1ccccc12 | -38% (inactive) | -50.5 | -2.59
COc1ccc(OC)c(-c2csc(NC(=O)COC(=O)C3CC3)n2)c1 | -18% (active) | -4.55 | 5.3
C[C@@H]1CN([C@H](C)CO)C(=O)c2ccccc2-c2ccccc2CO[C@H]1CN(C)S(=O)(=O)c1ccsc1 | -0.618% (inactive) | -1.1 | -2.79
COCC(=O)N[C@H]1C=C[C@H](CC(=O)N2CCCCC2)O[C@H]1CO | 0.044% (inactive) | 2.08 | 0.319
Cc1cccc(N=Nc2c(O)[nH]c3ccc(F)cc23)c1 | -28.8% (active) | 13.6 | 8.49
CSCC[C@H](NC(=O)N1CCn2c1nc1ccccc12)C(=O)NC1CCCCC1 | -28.5% (active) | -22.6 | -0.555
COCC(=O)Nc1ccc2c(c1)C(=O)N(C)C[C@@H](OC)[C@@H](C)CN(CC1CCCCC1)[C@@H](C)CO2 | 0.911% (inactive) | 5.47 | -0.068
C[C@@H]1CCCCO[C@H](CN(C)S(=O)(=O)c2ccccc2)[C@@H](C)CN([C@H](C)CO)C(=O)c2cc(NC(=O)Nc3ccc(F)cc3)ccc2O1 | 4.23% (inactive) | 5.59 | -0.807
C[C@H](O)C#Cc1ccc2c(c1)O[C@H](CN(C)Cc1cccnc1)[C@@H](C)CN([C@H](C)CO)S2(=O)=O | -1.81% (inactive) | 5.84 | -2.32
CCCCN1CC(C)(C)[C@H](CC(=O)Nc2ccc(Br)cc2)C1=O | -12.6% (inactive) | -27.4 | -4.18
COC(=O)c1cc(OC)ccc1-c1ccc(OC)cc1 | -32.6% (active) | -15.3 | -6.08
O=C(NC1CCC1)[C@@H]1[C@@H](CO)[C@@H]2Cn3c(ccc(/C=C/c4ccccc4)c3=O)[C@@H]2N1Cc1ccncc1 | -9.73% (inactive) | -7.87 | 7.36
COCc1cn(CC[C@H]2CC[C@H](NC(=O)c3ccncc3)[C@H](CO)O2)nn1 | 1.82% (inactive) | 6.54 | -3.21
O=C(CCc1ccccc1F)N1CCN(c2ccccc2)CC1 | -5.11% (inactive) | -5.09 | -0.63
O=S(=O)(c1ccccc1)N1CCc2ccccc21 | 3.46% (inactive) | 1.07 | 1.3
CC(C)NC(=O)Nc1ccc2c(c1)C(=O)N([C@H](C)CO)C[C@@H](C)[C@H](CN(C)S(C)(=O)=O)O2 | 0.569% (inactive) | 1.03 | -2.66
O=C(C[C@H]1C[C@H]2c3cc(NC(=O)NC4CCCC4)ccc3O[C@H]2[C@@H](CO)O1)NCc1ccc(-c2ccccc2)cc1 | -1.74% (inactive) | -6.28 | 2.06
COc1ccc(OC)c(/C(C)=N\NC(=O)c2cc3cc(Cl)ccc3n2C)c1 | -24% (active) | -9.4 | -0.802
CS(=O)(=O)N1CCCCN2[C@@H](CO)[C@@H](c3ccc(Br)cc3)[C@@H]2C1 | 5.32% (inactive) | 1.18 | 3.67
O=C(Nc1cccc(Cl)c1)N1C[C@@H]2[C@H](c3ccccc31)[C@H](CO)N2Cc1ccncc1 | -19.3% (active) | -14 | 2.23
COC(=O)[C@@H]1[C@@H](CO)[C@@H]2Cn3c(ccc(-c4ccccc4F)c3=O)[C@@H]2N1CC1CCOCC1 | 1.95% (inactive) | -6.47 | 6.87

SMILES | GFP signal change (wild-type ribosome) | OD600 change [%] | RFP signal change [%]
CN(C)CC(=O)N1[C@H](C#N)[C@H](c2ccccc2-c2cccc(C(=O)N(C)C)c2)[C@@H]1CO | 3.14% (inactive) | 9.94 | -2.26
COc1ccc(NC(=O)N(C)C[C@@H]2OCCCC[C@H](C)Oc3ccc(NS(=O)(=O)c4cn(C)cn4)cc3C(=O)N([C@@H](C)CO)C[C@@H]2C)cc1 | -1.73% (inactive) | -0.21 | 1.12
CCOc1ccccc1NC(=O)C1CCN(S(=O)(=O)c2c(C)nn(C)c2C)CC1 | 3.06% (inactive) | -0.4 | -2.77
CO[C@H]1CC[C@@H]2CCOc3c(C#N)cccc3C(=O)N(C)C[C@H](C)C(=O)N(C)C[C@H]1O2 | 3.92% (inactive) | -1.31 | -1.65
CCOC(=O)C1C(=O)NCC1c1ccccc1 (centres undefined) | 8.68% (inactive) | -9.73 | 1
CC(C)(C)NC(=O)NC(=O)COC(=O)Cc1ccc(Cl)cc1Cl | -19.2% (active) | -0.7 | -0.643
O=C(N/N=C/c1cc(Br)c(O)c([N+](=O)[O-])c1)C(O)(c1ccccc1)c1ccccc1 | -13.8% (inactive) | -17.8 | -3.16
COc1ccc(NS(=O)(=O)c2cccc(C(=O)NCCc3ccc(S(N)(=O)=O)cc3)c2)cc1 | -0.729% (inactive) | -4.13 | 2.24
CCOC(=O)C1=C(N)N(c2ccc(C)cc2)C2=C(C(=O)CCC2)C1c1cccs1 (centres undefined) | -21.7% (active) | -17.5 | 0.496
O=C(C[C@@H]1CC[C@@H](NC(=O)C2CCOCC2)[C@H](CO)O1)Nc1ccc(-c2ccccc2)cc1 | -6.86% (inactive) | -2.81 | -1.67
C[C@@H]1CC=CC[C@@H](c2ccccc2)NC(=O)[C@@H](Cc2ccccc2)N(C)C(=O)c2ccccc2O1 (mixture of isomers) | -3.7% (inactive) | -8.18 | -0.954
Cc1cccc(NS(=O)(=O)c2ccc(C)c(C(=O)NCC(c3ccccc3)N(C)C)c2)c1 (centres undefined) | 4.21% (inactive) | 4.97 | 2.06
O=c1oc2ccccc2c(NC2CCCCC2)c1NS(=O)(=O)c1ccc(Cl)cc1 | 11.9% (inactive) | 7.09 | -0.375
O=C1[C@H](Cc2ccc(C(F)(F)F)cc2)CCn2nncc2COC[C@@H]2CCCCN12 | -1.75% (inactive) | -2.21 | -0.899
CCOc1ccccc1N1CCN(C(=O)c2ccc3[nH]c(C)c(C)c3c2)CC1 | -34.6% (active) | -17.6 | 7.07
COc1cccc(NC(=O)N[C@H]2C=C[C@@H](CC(=O)Nc3ccc(-c4ccccc4)cc3)O[C@@H]2CO)c1 | -12.2% (inactive) | -10.6 | 2.22
Cc1cccc(NC(=S)NCCc2ccc(Cl)cc2)c1C | -5.8% (inactive) | -24.2 | 6.65
CO[C@H]1CN(C)C(=O)c2ccc(NC(=O)C3CC3)cc2OC[C@H](C)N(C(=O)CN2CCOCC2)C[C@@H]1C | 2.07% (inactive) | 1.32 | -3.59
O=C(C(=O)N1CCC(CNS(=O)(=O)Cc2ccccc2)CC1)c1cc2ccccc2o1 | -14% (active) | -14.9 | 2.73
COc1cccc(CC(=O)N2CCN(C(=O)C(=O)c3cccc(C(F)(F)F)c3)CC2)c1 | -2.93% (inactive) | -8.1 | 7.12
CN1[C@@H]2c3ccc(-c4ccc(F)cc4)c(=O)n3C[C@H]1[C@H](CO)[C@H]2C(=O)NC1CCC1 | 0.894% (inactive) | -1.58 | -1.53
